# Screening data: PubChem, The Scripps Research Institute Molecular Screening Center
# Hits are enriched below; roughly 2.9% of the tested compounds scored in any of these assays.
# proKLK7 act – activates the human kallikrein-7 zymogen. P49862. purified proKLK7, EDANS-DABCYL substrate fluorescence; 100% is mature enzyme control, 0% vehicle. activation, % at 7 µM. 0.9% of 370,000 active. AID 652039;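 active = activation above the mean of all tested compounds plus 3 SD, computed per campaign excluding outliers beyond control limits, cut at about 13% in these data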
# PLCg1 inh – inhibitors of human phospholipase C gamma1. P19174. purified PLC-gamma1, fluorogenic substrate, fluorescence. inhibition, % at 12.2 µM. 0.84% of 370,000 active. AID 720700
# Target sequence (P19174 whole entry, looked up): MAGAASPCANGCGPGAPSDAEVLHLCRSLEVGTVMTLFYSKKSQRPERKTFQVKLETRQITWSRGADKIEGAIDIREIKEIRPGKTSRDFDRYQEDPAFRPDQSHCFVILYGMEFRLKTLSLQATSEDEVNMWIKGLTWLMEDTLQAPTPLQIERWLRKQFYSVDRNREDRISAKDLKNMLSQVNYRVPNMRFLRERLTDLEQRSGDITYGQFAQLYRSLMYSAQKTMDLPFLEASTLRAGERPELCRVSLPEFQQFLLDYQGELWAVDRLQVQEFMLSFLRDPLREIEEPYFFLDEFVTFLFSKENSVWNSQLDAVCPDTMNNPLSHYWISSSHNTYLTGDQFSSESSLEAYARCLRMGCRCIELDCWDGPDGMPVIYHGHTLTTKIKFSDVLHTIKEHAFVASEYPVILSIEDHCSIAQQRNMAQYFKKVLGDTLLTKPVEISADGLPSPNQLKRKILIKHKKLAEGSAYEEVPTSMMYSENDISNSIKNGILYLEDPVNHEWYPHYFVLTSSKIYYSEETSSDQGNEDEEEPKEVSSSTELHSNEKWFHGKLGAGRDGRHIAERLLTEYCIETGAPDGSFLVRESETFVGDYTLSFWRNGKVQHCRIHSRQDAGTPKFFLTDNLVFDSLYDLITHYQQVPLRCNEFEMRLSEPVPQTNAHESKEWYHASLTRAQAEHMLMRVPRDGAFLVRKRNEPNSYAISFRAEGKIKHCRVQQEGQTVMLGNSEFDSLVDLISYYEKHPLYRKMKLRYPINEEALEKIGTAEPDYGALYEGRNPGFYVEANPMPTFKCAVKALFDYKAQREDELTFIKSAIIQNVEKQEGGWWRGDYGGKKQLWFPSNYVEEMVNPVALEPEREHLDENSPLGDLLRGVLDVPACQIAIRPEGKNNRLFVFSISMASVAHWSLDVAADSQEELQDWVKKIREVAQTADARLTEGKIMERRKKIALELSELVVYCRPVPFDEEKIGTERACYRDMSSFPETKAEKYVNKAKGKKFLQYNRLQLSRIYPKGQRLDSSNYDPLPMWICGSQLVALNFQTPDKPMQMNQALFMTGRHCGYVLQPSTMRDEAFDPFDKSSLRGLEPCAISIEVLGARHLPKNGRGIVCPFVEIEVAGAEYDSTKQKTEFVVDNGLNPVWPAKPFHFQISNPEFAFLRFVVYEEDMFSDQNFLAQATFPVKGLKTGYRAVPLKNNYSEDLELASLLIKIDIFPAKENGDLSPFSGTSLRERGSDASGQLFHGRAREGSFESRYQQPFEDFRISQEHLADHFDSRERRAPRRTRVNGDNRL
# ADAM17 inh – ADAM17 inhibition, QFRET primary screen; 0.83% of 370,000 active; AID 720648; inhibition, % at 6.95 µM; recombinant ADAM17, EDANS/DABCYL FRET peptide cleavage;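 active = inhibition above the mean of compounds lying between control limits plus 3 SD, set per campaign, cut at about 8.5% in these data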;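 note: 0% = DMSO-only wells as the low control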
# ADAM10 inh – ADAM10 inhibition, QFRET primary screen | O14672 | recombinant ADAM10, EDANS/DABCYL FRET peptide cleavage, 3 h | inhibition, % at 7 µM | 0.62% of 370,000 active | AID 720582;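 active = inhibition above a per-campaign cutoff equal to the mean of compounds falling between control-based bounds plus 3 SD, cut at about 20% in these data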;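 note: 0% = DMSO wells while the 100% control is not disclosed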
# PLC-beta3 inh – PLC-beta3 (human) inhibition, primary screen; 0.18% of 370,000 active; Q01970; AID 720704; Purified PLC-beta3, fluorogenic substrate, fluorescence; inhibition, % at 12.2 µM; in the data active = inhibition above about 11%;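 note: 0% = median of compound wells on plate and 100% = full blocker control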
# ADAM10 counter – inhibits human ADAM10 in ADAM17 exosite counter-screen; 47% of 2,900 active; inhibition, % at 6.95 µM; AID 743256; shares compounds with ADAM17 inh; recombinant ADAM10, EDANS/DABCYL FRET peptide cleavage, 3 h;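 active = mean inhibition over the triplicate runs exceeds the activity threshold set in the earlier primary screen, cut at about 20% in these data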;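 note: 0% = DMSO wells and 100% = marimastat wells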
# ADAM17 confirm – confirmation of inhibitors of human ADAM17. shares compounds with ADAM17 inh. 65% of 2,900 active. recombinant ADAM17, EDANS/DABCYL QFRET peptide cleavage. inhibition, % at 6.95 µM;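 active = mean inhibition across replicates above the hit cutoff set in the primary screen, cut at about 8.5% in these data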;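 note: 0% = DMSO wells and 100% = marimastat wells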
# PLCg1 ctr – inhibits human PLC-gamma1 in PLC-beta3 counter-screen. shares compounds with PLCg1 inh. purified PLC-gamma1, fluorogenic substrate, fluorescence. inhibition, % at 12.3 µM. 3.1% of 3,300 active. AID 743258
# PLCb3 confirm – human PLC-beta3 inhibition, confirmation. inhibition, % at 12.3 µM. purified PLC-beta3, fluorogenic substrate fluorescence. AID 743261. shares compounds with PLCg1 inh. 1% of 3,300 active; in the data active = inhibition above about 11%
# Starred values were filed as active, the others as inactive; · = no result given. Cut-off read from the data, not from the text of the source, unless noted: active = inhibition above about 9.5%; inactive = the rest.
SMILES,proKLK7 act,PLCg1 inh,ADAM17 inh,ADAM10 inh,PLC-beta3 inh,PLCg1 ctr,PLCb3 confirm,others
CCOc1ccc(NC(=O)CN(C)C(=O)c2ccccc2CCc2ccccc2)cc1OCC,0,9,6,-18,-2,·,·,
Cc1ccc(C(=O)C[n+]2cccc(C(N)=O)c2)cc1,1,-2,-1,-1,-12,·,·,
Cn1c(=O)[nH]c(=O)c2c1nc(SCCN1CCOCC1)n2CCCc1ccccc1,1,6,4,0,12*,0,1,
O=C(O)c1ccccc1/C=N/NC(=O)C1CCCCC1,0,5,3,6,-3,·,·,
Cc1ccc2nsnc2c1S(=O)(=O)N1CCN(CCc2ccccc2)CC1,0,14*,2,2,6,-1,-1,
O=C1NC(=S)S/C1=C\c1cc(Cl)ccc1Cl,-1,11*,4,11,3,-4,-6,
CNS(=O)(=O)c1cccc(C(=O)OCC(=O)NC2CCCC2)c1,0,9.6*,8.9*,11,-2,-4,0,ADAM10 counter=7;ADAM17 confirm=4
CCOC(=O)C1CCN(C(=O)Cc2c(F)cccc2Cl)CC1,0,2,2,6,8,·,·,
CN(C(=O)CCS(=O)(=O)c1ccc2c(c1)oc(=O)n2C)C1CCCCC1,0,14*,2,-1,-4,-6,-1,
CN1C=CC(=C[N+](=O)[O-])N(C)C1=O,1,12*,7,5,6,-3,-3,
COc1ccc(CNC(=O)CCn2c(C)csc2=O)cc1,0,11*,-2,-5,-1,1,-4,
CCOc1ccc(CCNC(=O)c2[nH]c(C)c(C(C)=O)c2C)cc1OCC,1,9.8*,2,-6,-3,2,3,
CC(NS(=O)(=O)c1ccc(Br)cc1)C(c1cccs1)N1CCOCC1 (stereo unspecified),0,0,0,0,2,·,·,
Cn1c(NCc2ccc3occc3c2)nc2cc(-c3cccc(C(F)(F)F)c3)sc2c1=O,0,1,3,-3,0,·,·,
COc1cc2c(cc1OC)[C@@H](NC(=O)Cc1ccc(F)cc1)[C@H](OCc1ccccc1)C2,0,2,0,-6,1,·,·,
Cc1cccc(NC(=O)C(=O)NCC2CCCN2S(=O)(=O)c2cccs2)c1 (stereo unspecified),0,9.5*,7,3,-6,-4,-5,
Cc1ccc(S(=O)(=O)NC(=O)NN2CC3CCCC3C2)cc1 (stereo unspecified),0,2,-3,2,0,·,·,
O=[N+]([O-])c1cnc2ccccn12,1,1,-2,-4,-6,·,·,
COc1ccccc1OCCCN1CCC(C(O)(c2ccccc2)c2ccccc2)CC1,-1,1,-4,-10,2,·,·,
COc1ccccc1CN(C)CC(=O)Nc1cccc2ccccc12,0,-1,2,5,-4,·,·,
Cc1onc(-c2ccccc2)c1NC(=O)N(CCC#N)Cc1cccs1,0,10.0*,4,7,-2,-6,1,
CN(CC(=O)N1CCN(Cc2ccccc2)CC1)S(=O)(=O)c1cccc2nsnc12,0,11*,3,5,10,-6,-3,
CC(C)(C)S(=O)(=O)/C(C#N)=C/c1cccn1S(=O)(=O)c1ccccc1,1,16*,9.4*,5,3,3,3,ADAM10 counter=24*;ADAM17 confirm=12*
COc1cccc(-n2c(C)nnc2SCC(=O)Nc2ccccc2N2CCOCC2)c1,1,4,-2,-1,0,·,·,
CCCCC(=O)Nc1ccc(C(=O)Nc2cccnc2)cc1,0,10.0*,1,12,7,-4,-2,
SMILES,proKLK7 act,PLCg1 inh,ADAM17 inh,ADAM10 inh,PLC-beta3 inh,PLCg1 ctr,PLCb3 confirm,others
CC1CCCC(C)N1C(=O)COC(=O)COc1ccc(C#N)cc1 (stereo unspecified),0,11*,9.8*,2,-4,-2,2,ADAM10 counter=4;ADAM17 confirm=7
O=C(NC1CCCC1)C(c1cccnc1)N(C(=O)c1csnn1)c1ccc(F)cc1 (stereo unspecified),0,9.7*,-3,-21,-5,-1,5,
CS/C(=C\[N+](=O)[O-])Nc1ccc(Cl)cc1,0,11*,12*,16,2,-5,-4,ADAM10 counter=2;ADAM17 confirm=1
Clc1ccccc1N1CCN(Cc2c[nH]c3ccccc23)CC1,0,5,0,3,-6,·,·,
CN(C(=O)COC(=O)COc1ccc(N(C)S(=O)(=O)c2ccc(Cl)cc2)cc1)c1ccccc1,1,12*,18*,16,-1,-2,-1,ADAM10 counter=18;ADAM17 confirm=6
CC1(c2ccc([N+](=O)[O-])cc2)NC(=O)N(CC(=O)Nc2cccnc2Cl)C1=O (stereo unspecified),0,-1,-4,-6,3,·,·,
CC(=O)N(C(C)=O)N1C(=O)C2C3c4ccccc4C(c4ccccc43)C2C1=O (stereo unspecified),0,13*,6,-1,12*,-3,1,
CSc1ccccc1NC(=O)CN(C)C(=O)/C=C/c1ccccc1,0,10*,-3,-16,-4,2,8,
COc1ccc(S(=O)(=O)Nc2ccc3c(c2)CC(=O)N([C@@H](C)CO)C[C@H](C)[C@@H](CN(C)S(=O)(=O)c2ccc(F)cc2)O3)cc1,0,11*,10*,14,6,-2,-3,ADAM10 counter=8;ADAM17 confirm=3
O=C(NC1CCN(Cc2ccccc2)CC1)c1cncc(Br)c1,0,-1,-8,-4,-8,·,·,
O=[N+]([O-])CC(c1ccccc1)c1c[nH]c2ccccc12 (stereo unspecified),1,0,-3,-1,-9,·,·,
Cc1c(NS(=O)(=O)c2ccc(NCCN3CCOCC3)c([N+](=O)[O-])c2)c(=O)n(-c2ccccc2)n1C,0,1,0,1,0,·,·,
CCCCC(O)(CCCC)C(=O)NNc1ccccc1,1,4,0,0,1,·,·,
CN(CCc1ccccc1)C(=O)c1ccc(NC(=O)Cc2ccc(NC(=O)C3CCN(C(=O)C4CCCC4)CC3)cc2)cc1,1,10*,11*,5,5,7,3,ADAM10 counter=9;ADAM17 confirm=9.8*
CC1CCC(C(C)C)C(OC(=O)C[n+]2cc(-c3ccc(Cl)cc3)n3c2CCC3)C1 (stereo unspecified),1,9.9*,-1,-2,-3,-3,-1,
O=C(C1CCCN1S(=O)(=O)c1ccc(Cl)cc1)N1CCN(c2ccccc2)CC1 (stereo unspecified),1,0,0,-13,1,·,·,
CCN1CCCC1CNC(=O)C(=O)NCc1ccccc1 (stereo unspecified),0,0,-2,1,-2,·,·,
O=C(O)c1ccccc1C(=O)NCc1cccnc1,0,5,7,5,14*,-5,3,
CC(NC(=O)CCn1nc(-c2ccc(Cl)cc2)ccc1=O)c1ccccc1 (stereo unspecified),0,10*,-3,14,5,-6,-3,
CN1CCN(c2nc3c(c(=O)[nH]c(=O)n3C)n2CCOc2ccccc2)CC1,0,2,-3,7,3,·,·,
